# Assay results published in ChEMBL document CHEMBL1961873, “Compounds: GSK PKIS; Assays: Nanosyn kinase panel” (2012).
# Experiments:
# [1] = target: T1, Inhibitor of nuclear factor kappa-B kinase subunit epsilon (Homo sapiens) (UniProt Q14164); conditions: at 1 µM;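 further: reported values are averaged percent inhibition figures against human IKKε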
# T1 sequence (whole entry): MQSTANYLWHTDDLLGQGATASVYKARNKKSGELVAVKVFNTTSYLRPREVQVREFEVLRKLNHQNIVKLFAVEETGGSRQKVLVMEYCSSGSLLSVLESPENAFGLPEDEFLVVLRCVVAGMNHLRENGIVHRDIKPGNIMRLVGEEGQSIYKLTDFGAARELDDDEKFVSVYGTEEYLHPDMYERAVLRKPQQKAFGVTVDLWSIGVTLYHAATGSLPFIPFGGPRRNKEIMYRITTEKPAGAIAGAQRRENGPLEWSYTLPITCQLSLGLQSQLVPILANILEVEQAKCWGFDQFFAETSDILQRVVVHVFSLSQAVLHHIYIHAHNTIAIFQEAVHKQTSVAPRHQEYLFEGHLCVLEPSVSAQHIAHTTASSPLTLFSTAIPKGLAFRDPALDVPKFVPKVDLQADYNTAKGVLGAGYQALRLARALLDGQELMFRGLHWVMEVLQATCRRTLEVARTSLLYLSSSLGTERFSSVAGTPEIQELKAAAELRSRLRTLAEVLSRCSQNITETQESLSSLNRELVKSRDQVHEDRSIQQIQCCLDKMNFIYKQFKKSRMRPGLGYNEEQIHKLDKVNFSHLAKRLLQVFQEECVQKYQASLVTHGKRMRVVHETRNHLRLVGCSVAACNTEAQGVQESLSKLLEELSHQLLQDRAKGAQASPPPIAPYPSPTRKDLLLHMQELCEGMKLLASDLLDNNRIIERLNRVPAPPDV
# [2] = target: T2, Serine/threonine-protein kinase Nek1 (Homo sapiens) (UniProt Q96PY6); conditions: at 0.1 µM
# T2 sequence (whole entry): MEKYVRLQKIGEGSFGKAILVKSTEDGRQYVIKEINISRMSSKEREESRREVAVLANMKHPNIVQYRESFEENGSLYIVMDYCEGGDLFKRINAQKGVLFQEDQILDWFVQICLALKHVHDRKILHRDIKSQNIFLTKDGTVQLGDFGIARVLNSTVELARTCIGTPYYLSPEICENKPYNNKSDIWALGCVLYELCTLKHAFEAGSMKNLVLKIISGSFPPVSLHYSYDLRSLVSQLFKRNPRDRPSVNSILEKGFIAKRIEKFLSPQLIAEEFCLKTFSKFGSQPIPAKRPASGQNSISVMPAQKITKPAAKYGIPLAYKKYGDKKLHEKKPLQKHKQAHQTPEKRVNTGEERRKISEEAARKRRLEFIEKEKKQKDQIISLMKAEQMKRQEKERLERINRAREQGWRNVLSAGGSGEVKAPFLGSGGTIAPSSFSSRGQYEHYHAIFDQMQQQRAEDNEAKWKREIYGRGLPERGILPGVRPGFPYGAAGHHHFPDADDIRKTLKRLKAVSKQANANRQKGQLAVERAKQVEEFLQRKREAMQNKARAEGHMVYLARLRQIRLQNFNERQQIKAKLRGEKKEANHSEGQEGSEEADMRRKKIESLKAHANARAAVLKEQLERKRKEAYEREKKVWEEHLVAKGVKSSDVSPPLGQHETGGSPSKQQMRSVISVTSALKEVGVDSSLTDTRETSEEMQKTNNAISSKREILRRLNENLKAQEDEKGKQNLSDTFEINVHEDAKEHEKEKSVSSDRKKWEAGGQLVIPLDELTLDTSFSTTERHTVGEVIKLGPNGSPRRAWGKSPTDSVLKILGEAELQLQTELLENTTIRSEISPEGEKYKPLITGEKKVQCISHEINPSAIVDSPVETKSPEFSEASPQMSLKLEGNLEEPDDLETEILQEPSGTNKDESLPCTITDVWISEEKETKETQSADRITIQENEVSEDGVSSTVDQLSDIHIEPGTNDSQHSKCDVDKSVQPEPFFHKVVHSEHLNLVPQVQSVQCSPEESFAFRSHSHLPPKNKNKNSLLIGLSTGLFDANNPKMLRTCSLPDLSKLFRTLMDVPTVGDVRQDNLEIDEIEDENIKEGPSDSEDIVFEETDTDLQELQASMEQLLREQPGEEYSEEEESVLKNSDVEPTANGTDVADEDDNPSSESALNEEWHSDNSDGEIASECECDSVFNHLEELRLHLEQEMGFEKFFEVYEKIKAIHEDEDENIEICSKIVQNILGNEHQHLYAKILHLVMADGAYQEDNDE
# [3] = target: T2, Serine/threonine-protein kinase Nek1 (Homo sapiens); conditions: at 1 µM
# [4] = target: T3, Serine/threonine-protein kinase Nek2 (Homo sapiens) (UniProt P51955); conditions: at 0.1 µM
# T3 sequence (whole entry): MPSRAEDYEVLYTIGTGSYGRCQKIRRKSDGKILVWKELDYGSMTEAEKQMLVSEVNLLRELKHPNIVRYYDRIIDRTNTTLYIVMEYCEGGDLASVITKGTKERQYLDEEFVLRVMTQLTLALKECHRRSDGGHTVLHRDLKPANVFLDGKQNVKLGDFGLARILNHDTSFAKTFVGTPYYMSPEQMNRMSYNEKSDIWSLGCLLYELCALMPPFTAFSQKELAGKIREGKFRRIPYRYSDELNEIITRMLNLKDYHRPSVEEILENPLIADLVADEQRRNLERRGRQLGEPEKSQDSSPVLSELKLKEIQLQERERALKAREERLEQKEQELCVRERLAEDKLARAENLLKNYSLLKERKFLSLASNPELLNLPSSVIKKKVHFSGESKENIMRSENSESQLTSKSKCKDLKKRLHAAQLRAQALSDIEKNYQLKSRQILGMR
# [5] = target: T3, Serine/threonine-protein kinase Nek2 (Homo sapiens); conditions: at 1 µM
# [6] = target: Serine/threonine-protein kinase Nek6 (Homo sapiens) (UniProt Q9HC98); conditions: at 0.1 µM
# Chain of Serine/threonine-protein kinase Nek6 (Homo sapiens) (Q9HC98 whole entry): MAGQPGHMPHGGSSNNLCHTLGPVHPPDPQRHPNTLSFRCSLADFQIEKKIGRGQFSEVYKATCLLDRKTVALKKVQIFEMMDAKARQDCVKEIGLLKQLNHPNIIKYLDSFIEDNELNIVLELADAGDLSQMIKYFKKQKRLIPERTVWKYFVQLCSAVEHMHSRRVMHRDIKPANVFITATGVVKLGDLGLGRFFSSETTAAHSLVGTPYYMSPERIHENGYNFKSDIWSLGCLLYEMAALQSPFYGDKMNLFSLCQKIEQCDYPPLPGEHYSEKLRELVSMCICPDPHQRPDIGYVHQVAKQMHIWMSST
# [7] = target: Serine/threonine-protein kinase Nek6 (Homo sapiens) (UniProt Q9HC98); conditions: at 1 µM
# [8] = target: Serine/threonine-protein kinase Nek7 (Homo sapiens) (UniProt Q8TDX7); conditions: at 0.1 µM
# Chain of Serine/threonine-protein kinase Nek7 (Homo sapiens) (Q8TDX7 whole entry, looked up): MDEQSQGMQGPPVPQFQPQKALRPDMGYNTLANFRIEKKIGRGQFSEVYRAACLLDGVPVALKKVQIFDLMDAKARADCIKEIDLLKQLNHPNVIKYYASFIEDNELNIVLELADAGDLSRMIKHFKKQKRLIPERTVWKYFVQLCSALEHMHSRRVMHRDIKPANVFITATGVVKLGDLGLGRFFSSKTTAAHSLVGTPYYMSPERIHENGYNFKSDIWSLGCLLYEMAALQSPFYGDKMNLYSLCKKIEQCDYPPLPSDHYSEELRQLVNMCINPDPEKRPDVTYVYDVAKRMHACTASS
# [9] = target: Serine/threonine-protein kinase Nek7 (Homo sapiens) (UniProt Q8TDX7); conditions: at 1 µM
# [10] = target: T4, Serine/threonine-protein kinase Nek9 (Homo sapiens) (UniProt Q8TD19); conditions: at 0.1 µM
# T4 sequence (whole entry): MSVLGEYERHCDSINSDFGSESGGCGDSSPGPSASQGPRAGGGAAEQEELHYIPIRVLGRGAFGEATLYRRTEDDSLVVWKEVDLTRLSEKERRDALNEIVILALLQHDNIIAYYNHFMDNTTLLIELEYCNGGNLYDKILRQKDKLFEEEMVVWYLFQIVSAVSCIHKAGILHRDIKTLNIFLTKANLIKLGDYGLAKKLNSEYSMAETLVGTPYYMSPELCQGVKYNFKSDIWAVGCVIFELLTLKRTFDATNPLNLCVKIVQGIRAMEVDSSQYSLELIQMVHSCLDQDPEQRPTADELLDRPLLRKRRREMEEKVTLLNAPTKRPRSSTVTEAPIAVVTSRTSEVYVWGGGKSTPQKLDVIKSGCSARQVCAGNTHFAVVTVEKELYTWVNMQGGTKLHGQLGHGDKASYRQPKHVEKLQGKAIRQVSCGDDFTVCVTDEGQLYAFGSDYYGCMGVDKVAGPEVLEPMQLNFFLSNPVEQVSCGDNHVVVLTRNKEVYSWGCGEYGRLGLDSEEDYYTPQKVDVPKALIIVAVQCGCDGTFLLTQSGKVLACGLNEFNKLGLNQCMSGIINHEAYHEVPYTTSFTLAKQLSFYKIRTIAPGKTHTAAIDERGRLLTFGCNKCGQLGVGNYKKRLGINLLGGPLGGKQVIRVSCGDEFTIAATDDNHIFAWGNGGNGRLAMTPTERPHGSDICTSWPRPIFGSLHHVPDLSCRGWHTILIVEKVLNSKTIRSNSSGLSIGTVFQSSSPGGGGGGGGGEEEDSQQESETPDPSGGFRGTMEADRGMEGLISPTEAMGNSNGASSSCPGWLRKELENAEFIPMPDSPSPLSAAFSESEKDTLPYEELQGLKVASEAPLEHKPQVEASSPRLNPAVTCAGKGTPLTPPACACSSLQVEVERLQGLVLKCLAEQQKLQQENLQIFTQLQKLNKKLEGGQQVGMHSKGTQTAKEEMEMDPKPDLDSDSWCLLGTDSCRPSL
# [11] = target: T4, Serine/threonine-protein kinase Nek9 (Homo sapiens); conditions: at 1 µM
# [12] = target: Serine/threonine-protein kinase PLK1 (Homo sapiens) (UniProt P53350); conditions: at 0.1 µM
# Chain of Serine/threonine-protein kinase PLK1 (Homo sapiens) (P53350 whole entry): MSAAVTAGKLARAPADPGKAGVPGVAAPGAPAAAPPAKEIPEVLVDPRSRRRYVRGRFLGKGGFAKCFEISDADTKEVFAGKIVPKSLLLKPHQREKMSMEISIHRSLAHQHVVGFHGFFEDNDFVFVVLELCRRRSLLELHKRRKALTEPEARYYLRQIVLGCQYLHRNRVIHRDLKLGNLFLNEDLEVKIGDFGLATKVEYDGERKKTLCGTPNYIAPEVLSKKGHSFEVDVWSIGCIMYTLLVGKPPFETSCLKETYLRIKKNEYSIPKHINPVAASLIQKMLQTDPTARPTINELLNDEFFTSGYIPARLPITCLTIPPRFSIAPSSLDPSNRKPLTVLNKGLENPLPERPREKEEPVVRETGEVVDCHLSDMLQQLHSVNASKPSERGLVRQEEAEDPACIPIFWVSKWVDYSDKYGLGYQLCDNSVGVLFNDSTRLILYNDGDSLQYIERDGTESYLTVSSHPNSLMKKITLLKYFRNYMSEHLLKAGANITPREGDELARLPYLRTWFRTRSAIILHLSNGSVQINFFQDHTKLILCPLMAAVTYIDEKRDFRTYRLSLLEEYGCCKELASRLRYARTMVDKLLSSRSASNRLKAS
# [13] = target: Serine/threonine-protein kinase PLK1 (Homo sapiens) (UniProt P53350); conditions: at 1 µM
# [14] = target: T5, Dual specificity protein kinase TTK (Homo sapiens) (UniProt P33981); conditions: at 0.1 µM
# T5 sequence (whole entry): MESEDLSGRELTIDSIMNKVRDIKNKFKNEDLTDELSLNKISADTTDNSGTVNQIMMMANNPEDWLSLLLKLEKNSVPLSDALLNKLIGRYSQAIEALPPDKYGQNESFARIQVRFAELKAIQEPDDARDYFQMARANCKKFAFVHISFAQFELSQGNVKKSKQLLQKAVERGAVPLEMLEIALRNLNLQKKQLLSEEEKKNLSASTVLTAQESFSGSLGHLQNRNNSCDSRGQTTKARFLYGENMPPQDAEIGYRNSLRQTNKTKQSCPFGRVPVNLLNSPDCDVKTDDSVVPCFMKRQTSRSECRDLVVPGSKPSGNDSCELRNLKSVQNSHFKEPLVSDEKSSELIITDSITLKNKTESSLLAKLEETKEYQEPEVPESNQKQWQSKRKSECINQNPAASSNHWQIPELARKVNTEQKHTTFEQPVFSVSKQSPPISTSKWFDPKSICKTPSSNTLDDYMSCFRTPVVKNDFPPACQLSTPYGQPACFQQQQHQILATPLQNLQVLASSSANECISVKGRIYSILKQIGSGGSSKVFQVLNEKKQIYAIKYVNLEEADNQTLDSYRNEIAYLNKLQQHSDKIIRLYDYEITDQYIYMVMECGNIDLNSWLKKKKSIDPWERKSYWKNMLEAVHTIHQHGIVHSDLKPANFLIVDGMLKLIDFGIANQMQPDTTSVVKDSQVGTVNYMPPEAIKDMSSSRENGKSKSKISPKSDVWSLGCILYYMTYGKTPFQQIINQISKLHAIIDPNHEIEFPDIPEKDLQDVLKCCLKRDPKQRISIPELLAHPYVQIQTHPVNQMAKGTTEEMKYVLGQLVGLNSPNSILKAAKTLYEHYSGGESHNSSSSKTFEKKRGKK
# [15] = system: T6, Receptor-type tyrosine-protein kinase FLT3 (Homo sapiens), P36888 [D835Y]; conditions: at 1 µM
# T6 sequence (whole entry): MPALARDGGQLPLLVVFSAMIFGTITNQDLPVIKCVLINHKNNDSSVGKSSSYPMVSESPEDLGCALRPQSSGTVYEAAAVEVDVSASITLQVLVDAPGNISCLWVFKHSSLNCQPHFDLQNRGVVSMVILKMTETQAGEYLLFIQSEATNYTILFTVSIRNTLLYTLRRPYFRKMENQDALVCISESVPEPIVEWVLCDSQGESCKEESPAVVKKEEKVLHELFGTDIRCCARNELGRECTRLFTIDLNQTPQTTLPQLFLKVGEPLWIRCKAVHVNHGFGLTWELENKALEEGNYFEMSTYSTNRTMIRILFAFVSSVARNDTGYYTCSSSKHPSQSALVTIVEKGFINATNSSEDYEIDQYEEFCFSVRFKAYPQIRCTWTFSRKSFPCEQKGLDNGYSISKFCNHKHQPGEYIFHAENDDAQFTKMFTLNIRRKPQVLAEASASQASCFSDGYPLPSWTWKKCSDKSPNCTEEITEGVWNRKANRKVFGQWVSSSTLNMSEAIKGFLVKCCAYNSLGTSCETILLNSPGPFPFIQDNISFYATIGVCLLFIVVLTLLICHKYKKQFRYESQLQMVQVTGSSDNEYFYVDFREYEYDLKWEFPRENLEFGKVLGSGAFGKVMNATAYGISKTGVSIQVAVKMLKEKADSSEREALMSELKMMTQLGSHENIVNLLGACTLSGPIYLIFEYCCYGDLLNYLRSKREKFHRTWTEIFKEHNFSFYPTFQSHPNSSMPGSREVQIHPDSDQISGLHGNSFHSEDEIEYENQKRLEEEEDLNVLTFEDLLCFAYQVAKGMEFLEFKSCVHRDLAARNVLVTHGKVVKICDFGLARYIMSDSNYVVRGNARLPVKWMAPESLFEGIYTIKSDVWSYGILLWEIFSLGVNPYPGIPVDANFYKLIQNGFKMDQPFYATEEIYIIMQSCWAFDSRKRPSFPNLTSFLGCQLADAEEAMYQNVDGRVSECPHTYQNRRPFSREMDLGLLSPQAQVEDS
# [16] = target: Vascular endothelial growth factor receptor 3 (Homo sapiens) (UniProt P35916); conditions: at 0.1 µM
# Chain of Vascular endothelial growth factor receptor 3 (Homo sapiens) (P35916 whole entry): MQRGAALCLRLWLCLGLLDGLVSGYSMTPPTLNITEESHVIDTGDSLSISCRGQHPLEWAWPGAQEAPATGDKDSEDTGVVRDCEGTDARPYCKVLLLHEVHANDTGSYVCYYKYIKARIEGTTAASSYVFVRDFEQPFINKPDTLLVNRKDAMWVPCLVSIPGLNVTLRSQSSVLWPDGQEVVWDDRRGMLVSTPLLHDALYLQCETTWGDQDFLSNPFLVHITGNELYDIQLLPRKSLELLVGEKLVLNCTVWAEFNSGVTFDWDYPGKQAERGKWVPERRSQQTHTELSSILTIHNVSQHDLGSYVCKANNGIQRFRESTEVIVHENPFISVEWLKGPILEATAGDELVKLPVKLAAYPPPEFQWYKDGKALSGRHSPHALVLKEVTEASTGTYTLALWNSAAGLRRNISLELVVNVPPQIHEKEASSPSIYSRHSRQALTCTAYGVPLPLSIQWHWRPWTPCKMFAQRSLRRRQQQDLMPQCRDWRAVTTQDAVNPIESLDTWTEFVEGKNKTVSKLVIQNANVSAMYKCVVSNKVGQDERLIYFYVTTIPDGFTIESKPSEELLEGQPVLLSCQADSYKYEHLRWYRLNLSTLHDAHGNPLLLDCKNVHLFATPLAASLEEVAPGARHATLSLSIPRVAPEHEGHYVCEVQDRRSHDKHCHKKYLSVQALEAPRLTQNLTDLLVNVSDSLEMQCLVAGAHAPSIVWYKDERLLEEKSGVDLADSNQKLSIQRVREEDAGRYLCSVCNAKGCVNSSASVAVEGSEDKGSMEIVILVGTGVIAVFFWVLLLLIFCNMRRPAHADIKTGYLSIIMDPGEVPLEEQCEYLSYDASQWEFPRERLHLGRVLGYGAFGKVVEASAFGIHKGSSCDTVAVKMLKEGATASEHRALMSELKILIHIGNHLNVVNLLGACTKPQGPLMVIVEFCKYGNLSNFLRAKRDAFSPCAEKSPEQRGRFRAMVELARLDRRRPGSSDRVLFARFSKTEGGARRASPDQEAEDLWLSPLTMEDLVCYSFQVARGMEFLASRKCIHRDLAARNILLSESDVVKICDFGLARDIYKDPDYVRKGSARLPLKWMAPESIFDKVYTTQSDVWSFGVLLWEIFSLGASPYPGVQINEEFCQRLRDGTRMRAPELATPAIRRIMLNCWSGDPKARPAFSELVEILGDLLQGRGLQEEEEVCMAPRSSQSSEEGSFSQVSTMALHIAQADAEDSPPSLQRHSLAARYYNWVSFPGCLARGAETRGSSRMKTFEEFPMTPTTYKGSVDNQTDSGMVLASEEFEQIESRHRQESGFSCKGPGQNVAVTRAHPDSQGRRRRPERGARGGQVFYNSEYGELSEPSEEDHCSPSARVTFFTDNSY
# [17] = target: Vascular endothelial growth factor receptor 3 (Homo sapiens) (UniProt P35916); conditions: at 1 µM
# [18] = target: Macrophage colony-stimulating factor 1 receptor (Homo sapiens) (UniProt P07333); conditions: at 0.1 µM
# Chain of Macrophage colony-stimulating factor 1 receptor (Homo sapiens) (P07333 whole entry): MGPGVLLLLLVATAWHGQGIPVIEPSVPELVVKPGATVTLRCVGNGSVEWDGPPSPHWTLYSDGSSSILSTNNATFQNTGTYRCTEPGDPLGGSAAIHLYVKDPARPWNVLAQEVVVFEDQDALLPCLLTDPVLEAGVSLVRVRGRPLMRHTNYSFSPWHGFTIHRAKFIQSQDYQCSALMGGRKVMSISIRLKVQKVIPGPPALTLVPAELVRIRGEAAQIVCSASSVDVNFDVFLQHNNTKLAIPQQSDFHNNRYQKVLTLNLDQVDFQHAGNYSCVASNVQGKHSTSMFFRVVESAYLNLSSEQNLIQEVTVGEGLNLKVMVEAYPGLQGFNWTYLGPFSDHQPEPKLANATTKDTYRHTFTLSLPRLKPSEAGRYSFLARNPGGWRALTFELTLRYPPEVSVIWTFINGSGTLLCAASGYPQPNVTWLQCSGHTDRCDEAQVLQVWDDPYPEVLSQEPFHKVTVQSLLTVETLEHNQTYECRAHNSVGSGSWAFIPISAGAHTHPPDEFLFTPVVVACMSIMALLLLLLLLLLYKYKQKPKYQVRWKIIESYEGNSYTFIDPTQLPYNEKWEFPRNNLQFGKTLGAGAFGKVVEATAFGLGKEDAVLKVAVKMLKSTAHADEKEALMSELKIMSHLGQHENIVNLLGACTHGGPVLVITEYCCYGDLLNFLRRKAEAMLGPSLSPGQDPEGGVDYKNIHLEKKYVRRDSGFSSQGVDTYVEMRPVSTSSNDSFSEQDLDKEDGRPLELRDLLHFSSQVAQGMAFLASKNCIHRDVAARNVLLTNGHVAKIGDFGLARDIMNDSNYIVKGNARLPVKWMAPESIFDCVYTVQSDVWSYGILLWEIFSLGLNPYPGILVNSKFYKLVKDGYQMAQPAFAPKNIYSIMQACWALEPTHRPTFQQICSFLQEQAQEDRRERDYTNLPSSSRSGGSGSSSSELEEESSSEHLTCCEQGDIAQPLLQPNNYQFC
# [19] = target: Macrophage colony-stimulating factor 1 receptor (Homo sapiens) (UniProt P07333); conditions: at 1 µM
# [20] = target: Tyrosine-protein kinase Fyn (Homo sapiens) (UniProt P06241); conditions: at 0.1 µM
# Chain of Tyrosine-protein kinase Fyn (Homo sapiens) (P06241 2-537 limits assumed): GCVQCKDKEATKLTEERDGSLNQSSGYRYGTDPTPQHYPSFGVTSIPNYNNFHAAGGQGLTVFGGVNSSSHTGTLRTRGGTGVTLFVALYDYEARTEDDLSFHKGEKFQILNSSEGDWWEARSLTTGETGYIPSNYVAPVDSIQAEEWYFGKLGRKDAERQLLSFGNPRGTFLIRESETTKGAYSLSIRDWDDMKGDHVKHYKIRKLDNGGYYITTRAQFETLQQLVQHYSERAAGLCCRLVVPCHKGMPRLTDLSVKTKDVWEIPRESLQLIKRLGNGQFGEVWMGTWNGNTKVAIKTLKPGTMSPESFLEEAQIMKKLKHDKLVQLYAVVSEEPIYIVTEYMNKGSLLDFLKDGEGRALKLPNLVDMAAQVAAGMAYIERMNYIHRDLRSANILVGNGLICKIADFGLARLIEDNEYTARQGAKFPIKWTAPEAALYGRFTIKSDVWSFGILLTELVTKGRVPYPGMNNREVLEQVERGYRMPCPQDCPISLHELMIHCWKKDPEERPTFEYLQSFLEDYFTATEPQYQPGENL
SMILES,inhibition [1] [%],inhibition [2] [%],inhibition [3] [%],inhibition [4] [%],inhibition [5] [%],inhibition [6] [%],inhibition [7] [%],inhibition [8] [%],inhibition [9] [%],inhibition [10] [%],inhibition [11] [%],inhibition [12] [%],inhibition [13] [%],inhibition [14] [%],inhibition [15] [%],inhibition [16] [%],inhibition [17] [%],inhibition [18] [%],inhibition [19] [%],inhibition [20] [%]
CCn1c(-c2nonc2N)nc2c(C#CC(C)(C)O)nc(OC[C@H](N)c3ccccc3)cc21,37.9,2.39,2.81,2.31,4.1,-0.95,1.56,1.87,3.72,6.95,3.62,3.81,7.68,7.61,1.02,16.6,62.6,3.84,5.51,2.39
COc1cc(Nc2nccc(Nc3ccc4c(C)n[nH]c4c3)n2)cc(OC)c1OC,12.9,1.89,7.77,0.97,0.41,-1.67,-0.68,3.64,2.17,0.16,5.56,2.28,4.34,2.57,87.2,78.8,106,79.3,94.1,44.9
Nc1nc(-c2cccc(Cl)c2)c(-c2ccc3ncccc3n2)s1,8.93,2.49,6.68,5.95,4.63,3.94,6.59,1.99,4.09,6.55,12.5,3.47,4.49,14,0.82,0.27,9.77,1.82,2.3,4.49
